This is a sample that favours compounds with a hit; in the whole collection about 27% have one here.
Cav32 inh: human Cav3.2 channel inhibition, primary screen. Cav3.2-expressing cells, Fluo-4 calcium fluorescence FDSS; stronger effect = lower value. B-score at 10 µM. hit rate 4% among 100,000;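 active means single-dose well whose peak fluorescence ratio is a statistical outlier from its plate by either plate-standardised score or position-corrected B-score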
Pyk2 oligo antag: Pyk2 (human) oligomerization antagonism | hit rate 0.83% among 99,000 | Q14289 | AID 1347419 | Q293 cells, Pyk2 FERM NanoBiT luminescence; stronger effect = lower value | z-score (the deposit names both 25 µM and 10 µM);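 active means Z-score of -3 or lower, scaled per plate to the spread of control and sample wells; inactive means z-score above -3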;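 further: negative z-score means lost luminescence so less FERM oligomerization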
Target sequence (Q14289 whole entry, looked up): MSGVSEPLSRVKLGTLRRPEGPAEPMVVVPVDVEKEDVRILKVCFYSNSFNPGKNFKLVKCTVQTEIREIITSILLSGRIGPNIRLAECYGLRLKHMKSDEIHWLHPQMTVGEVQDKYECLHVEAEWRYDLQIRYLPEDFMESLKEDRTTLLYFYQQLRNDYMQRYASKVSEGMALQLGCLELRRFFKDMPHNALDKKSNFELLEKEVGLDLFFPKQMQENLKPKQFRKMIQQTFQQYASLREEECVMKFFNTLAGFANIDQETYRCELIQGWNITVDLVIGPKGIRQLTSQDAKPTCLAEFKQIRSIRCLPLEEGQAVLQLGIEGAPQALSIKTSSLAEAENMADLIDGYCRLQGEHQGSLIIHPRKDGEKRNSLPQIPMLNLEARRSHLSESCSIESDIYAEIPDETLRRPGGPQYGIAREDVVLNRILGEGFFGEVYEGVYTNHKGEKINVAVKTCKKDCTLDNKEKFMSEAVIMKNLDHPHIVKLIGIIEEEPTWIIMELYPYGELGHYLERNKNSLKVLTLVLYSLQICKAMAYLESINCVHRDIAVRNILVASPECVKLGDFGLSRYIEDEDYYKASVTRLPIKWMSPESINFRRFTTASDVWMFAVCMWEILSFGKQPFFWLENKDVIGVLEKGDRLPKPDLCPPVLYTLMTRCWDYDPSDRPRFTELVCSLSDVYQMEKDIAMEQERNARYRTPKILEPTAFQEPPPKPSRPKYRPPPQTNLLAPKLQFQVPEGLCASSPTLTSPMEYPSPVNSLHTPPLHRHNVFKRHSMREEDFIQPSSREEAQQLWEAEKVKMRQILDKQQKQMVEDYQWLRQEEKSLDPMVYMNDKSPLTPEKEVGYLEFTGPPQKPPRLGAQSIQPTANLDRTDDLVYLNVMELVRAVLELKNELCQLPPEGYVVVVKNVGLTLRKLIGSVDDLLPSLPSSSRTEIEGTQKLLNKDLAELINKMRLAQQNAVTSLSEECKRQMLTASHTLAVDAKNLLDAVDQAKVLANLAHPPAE
CYP2C9 activ: increases human cytochrome P450 2C9 activity; P11712; recombinant CYP2C9, luciferin-H conversion, luminescence; stronger effect = higher value; factor 1 = untreated enzyme, 0 = blocked; activation factor at 5 µM; hit rate 1.4% among 96,000; AID 1024;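 active means activation factor of 2 or more for CYP2C9 at a 5 µM dose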;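 further: 0 = sulfaphenazole-blocked wells and 1 = vehicle-only wells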
CYP2C19 inh: blocks human cytochrome P450 2C19; inhibition, % at 5 µM; hit rate 21% among 96,000; CYP2C19 Supersomes, luciferin-H EGE luminescence, 30 min; P33261;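 active means CYP2C19 inhibition above a set limit at 5 µM in the primary screen, cut at about 50% in these data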;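 further: plate controls were negative control wells for no effect and 2.5 mM tranylcypromine positive control for full effect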
CYP2C9 inhib: inhibitors of human CYP2C9. CYP2C9 Supersomes, luciferin-H conversion, luminescence. inhibition, % at 5 µM. hit rate 20% among 96,000;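 active means blocking of liver enzyme CYP2C9 beyond about 50% at 5 µM, limit read from the data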
CYP2C19 activ: activators of human cytochrome P450 2C19 | 96,000 tested, under 10 active | recombinant CYP2C19, luciferin-H EGE luminescence; stronger effect = higher value; 0 = fully inhibited enzyme, 1 = untreated enzyme | activation factor at 5 µM;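 active means activation factor of at least 2 at 5 µM in the primary screen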;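 further: 0 = wells with 2.5 mM tranylcypromine and 1 = vehicle-only wells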
Starred values were filed as active, the others as inactive.

Results for COc1ccc2cc(CN(CCc3ccccc3)Cc3nnnn3CC3CCCO3)c(=O)[nH]c2c1 (stereo not drawn) ?
Cav32 inh: -1.6; Pyk2 oligo antag: -0.48; CYP2C9 activ: 0.4; CYP2C19 inh: 44; CYP2C9 inhib: 63*; CYP2C19 activ: 0.6

How did CCN(CC)c1cnn(C/C(=N\OC)c2ccc(Cl)cc2)c(=O)c1Br do in these assays?
Cav32 inh: -5.1*; Pyk2 oligo antag: -1.7; CYP2C9 activ: 0.1; CYP2C19 inh: 97*; CYP2C9 inhib: 94*; CYP2C19 activ: 0

Results for CC(NC(=O)C12CC3CC(CC(C3)C1)C2)C(=O)N/N=C/C1=C(N2CCOCC2)C(=C\c2ccccc2)/CC1 (stereo not drawn) ?
Pyk2 oligo antag: -0.12

How did CCCN1CCN(CCCNC(=O)Cn2nc(-c3ccc(C)cc3)ccc2=O)CC1 do in these assays?
Pyk2 oligo antag: 0.1; CYP2C9 activ: 0.9; CYP2C19 inh: -11; CYP2C9 inhib: 15; CYP2C19 activ: 1.1

Results for COC(C/C=C\[C@@H](O)COCc1ccccc1)OC ?
Cav32 inh: -0.091

How did Cc1cc(C)n(-c2ccc(C(=O)OCC(=O)c3ccc(Br)s3)cc2)n1 do in these assays?
Cav32 inh: -1.9; Pyk2 oligo antag: 0.55; CYP2C9 activ: 0.1; CYP2C19 inh: 77*; CYP2C9 inhib: 90*; CYP2C19 activ: 0.2

What do the screens show for `CCN(CCCNS(=O)(=O)c1ccc2c(c1)CCN2C(C)=O)c1cccc(C)c1`?
CYP2C9 activ: 0.7; CYP2C19 inh: 62*; CYP2C9 inhib: 32; CYP2C19 activ: 0.4

How did Cc1ccc(S(=O)(=O)N2CCC(=O)N(C(COCc3ccc(Cl)cc3)Cc3ccccc3)CC2)cc1 (stereo not drawn) do in these assays?
Cav32 inh: 0.87

How did Cc1c(C(=O)O)oc2ccc(S(=O)(=O)NCCC3=CCCCC3)cc12 do in these assays?
Cav32 inh: -0.16; Pyk2 oligo antag: 0.78

Results for Clc1ccc(CSc2nnc(NC3=NCCCCC3)s2)cc1 ?
Cav32 inh: -0.84; Pyk2 oligo antag: -0.04; CYP2C9 activ: 0.3; CYP2C19 inh: 91*; CYP2C9 inhib: 67*; CYP2C19 activ: 0.1

How did Cc1ccc(-c2nnn(CC(=O)N(Cc3ccccc3)C(C(=O)NC(C)(C)C)c3ccncc3)n2)o1 (stereo not drawn) do in these assays?
Cav32 inh: 0.015; Pyk2 oligo antag: 0.96; CYP2C9 activ: 0.6; CYP2C19 inh: 50*; CYP2C9 inhib: 44; CYP2C19 activ: 0.5

What do the screens show for `Cc1c(-c2ccccc2)sc(N)c1C(=O)N1CCOCC1`?
Cav32 inh: 0.35; Pyk2 oligo antag: -1.6; CYP2C9 activ: 0.1; CYP2C19 inh: 88*; CYP2C9 inhib: 86*; CYP2C19 activ: 0.1

Results for O=C(COC(=O)c1ccc(Cl)s1)c1cc2ccccc2o1 ?
Cav32 inh: -0.68; Pyk2 oligo antag: 0.12; CYP2C9 activ: 0.6; CYP2C19 inh: 70*; CYP2C9 inhib: 43; CYP2C19 activ: 0.3

What do the screens show for `Cc1cccc2[nH]c3c(N4CCN(C(=O)c5ccco5)CC4)ncnc3c12`?
Cav32 inh: 0.76; Pyk2 oligo antag: -1; CYP2C9 activ: 0.6; CYP2C19 inh: 90*; CYP2C9 inhib: 39; CYP2C19 activ: 0.1

How did COc1ccc(S(=O)(=O)NCc2ccc3c(c2)OCO3)cc1C do in these assays?
Cav32 inh: -1.9; Pyk2 oligo antag: -0.32; CYP2C9 activ: 0.8; CYP2C19 inh: 100*; CYP2C9 inhib: 24; CYP2C19 activ: 0

What do the screens show for `O=[N+]([O-])c1ccc(N2CCN(c3ccc(Cl)nn3)CC2)cc1NC1CC1`?
Cav32 inh: 0.46; Pyk2 oligo antag: -0.75

How did O=C1Nc2ccc(Br)cc2C1(O)Cc1ccncc1 (stereo not drawn) do in these assays?
Cav32 inh: 0.045; Pyk2 oligo antag: -0.21; CYP2C9 activ: 0.2; CYP2C19 inh: 56*; CYP2C9 inhib: 83*; CYP2C19 activ: 0.4

What do the screens show for `CC(C)Sc1nc2c(c(=O)n1C)SC(C)C2` (stereo not drawn)?
Cav32 inh: 0.24; CYP2C9 activ: 0.6; CYP2C19 inh: 18; CYP2C9 inhib: 41; CYP2C19 activ: 0.8

Results for C[C@@H]1CCC[C@]2(O[C@@H](CCO)C[C@@H](O)[C@@H]2O)O1 ?
Cav32 inh: 0.057

How did COc1c(Cl)cc(-c2noc(C)c2C(=O)NC(C)C)cc1Cl do in these assays?
Cav32 inh: -0.13

What do the screens show for `COC(=O)c1[nH]c2cccc(OC)c2c1NC(=O)C(C)N1CCC(C)CC1` (stereo not drawn)?
Cav32 inh: -0.62; CYP2C9 activ: 2.3*; CYP2C19 inh: 18; CYP2C9 inhib: -125; CYP2C19 activ: 0.8

What do the screens show for `COc1ccc(Cn2nnnc2C(c2ccc(N(C)C)cc2)N2CCC(C)CC2)cc1` (stereo not drawn)?
Cav32 inh: -4.5; Pyk2 oligo antag: -0.42; CYP2C9 activ: 0.5; CYP2C19 inh: 58*; CYP2C9 inhib: 52*; CYP2C19 activ: 0.4

Results for C=C(C)Cn1c(N2CC(C)CC(C)C2)nc2c1c(=O)[nH]c(=O)n2C (stereo not drawn) ?
Cav32 inh: -1.7

Results for Cc1ccc(Cn2nnc3c(=O)n(Cc4ccccc4C)cnc32)cc1 ?
Cav32 inh: 0.028; CYP2C9 activ: 1.6; CYP2C19 inh: 0; CYP2C9 inhib: -62; CYP2C19 activ: 1

What do the screens show for `COC(=O)C1=C(CSc2nnnn2C)NC(=O)NC1c1cc(C)ccc1C` (stereo not drawn)?
Pyk2 oligo antag: -1.2; CYP2C9 activ: 0.6; CYP2C19 inh: 33; CYP2C9 inhib: 38; CYP2C19 activ: 0.7

What do the screens show for `CC(=O)OC(C(=O)Nc1ccccc1)C(C)S(=O)(=O)c1ccccc1` (stereo not drawn)?
Cav32 inh: -0.39; Pyk2 oligo antag: 0.15; CYP2C9 activ: 0.7; CYP2C19 inh: 65*; CYP2C9 inhib: 32; CYP2C19 activ: 0.3

Results for N#Cc1ccccc1OCC(=O)NC(N)=O ?
Cav32 inh: 0.21; Pyk2 oligo antag: 1.5; CYP2C9 activ: 1.5; CYP2C19 inh: -12; CYP2C9 inhib: -50; CYP2C19 activ: 1.1

Results for CC(C)(C)N1CC2(c3ccccc3)CN(C(C)(C)C)CC(c3ccccc3)(C1)C2=O ?
Cav32 inh: -0.77; Pyk2 oligo antag: -0.53; CYP2C9 activ: 1; CYP2C19 inh: -10; CYP2C9 inhib: 4; CYP2C19 activ: 1.1

Results for O=C(CC1Sc2ncnn2C1=O)Nc1ccccc1 (stereo not drawn) ?
Cav32 inh: 0.2; Pyk2 oligo antag: -1.4; CYP2C9 activ: 1.1; CYP2C19 inh: -7; CYP2C9 inhib: -12; CYP2C19 activ: 1.1

What do the screens show for `CCn1c(CC(=O)Nc2cccc(OC)c2)nnc1SCC(=O)Nc1nccs1`?
Cav32 inh: -5*; Pyk2 oligo antag: -0.38; CYP2C9 activ: 0.7; CYP2C19 inh: 10; CYP2C9 inhib: 25; CYP2C19 activ: 0.9
